The list is not random: actives were taken first. Their share in the collection is about 7.8%.
HCV inhibitor = inhibitors of hepatitis C virus infection | Huh7.5.1 HCVcc-Cre infection, luciferase reporter, 44 h | Potency, µM (highest dose often 41.8 µM), for the others: at the highest dose activity change, negative = inhibition, most hits filed as inhibitors | hit rate 3.4% among 340,000; active = well fitted inhibition curve with a large enough effect; inconclusive = small, poorly fitted or top-dose-only effect, or another doubt; inactive = no such curve, though single readings can be large or run the other way; also: potency is read from the fitted curve at half-maximal effect
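A cell-based infection assay in which seeded cells (1,000 per well) receive test compound after 4 h, are inoculated with HCVcc-Cre at approximately 0.5 moi, and are incubated 44 h before luminescence detection.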
VACV Venus inh = inhibitors of vaccinia virus (Venus reporter). Vaccinia virus Venus reporter expression, fluorescence. Potency, µM (doses to about 36.5 µM), without a hit: at the top dose activity change, negative = inhibition, actives largely listed as inhibitors. hit rate 0.46% among 330,000. AID 720580; calls by dose curve; tested in A549 cells; also: potency is read from the fitted curve at half-maximal effect; nearly all actives have a fitted effect of over 30% in size
Lassa entry inh = Lassa virus entry inhibition; Potency, µM (series often up to 37.9 µM), for the others: at the highest dose activity change, negative = inhibition, hits mostly inhibitors; AID 540256; hit rate 1.2% among 300,000; Lassa virus pseudotype entry inhibition, cell reporter; calls by dose curve; tested in HEK293 cells; also: potency is read from the fitted curve at half-maximal effect; nearly all actives have a fitted effect of over 50% in size
HCMV antiviral = human cytomegalovirus inhibition | HFF cells, HCMV-luciferase reporter, 72 h; active compounds read low | activity change, negative = inhibition, % at 57.5 µM | hit rate 4.5% among 410,000; in the data active = activity change below about -60%; inconclusive = no clear call, values can overlap the other calls; inactive = above about -39%
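After 16 h attachment at 37C, HFF cells received test compound and HCMV-luciferase (1 PFU/cell); reporter luminescence read 72 h later, data normalized against buffer-only and known inhibitor Salinomycin.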
VACV mCherry inh = vaccinia inhibition (mCherry reporter); hit rate 0.63% among 310,000; Vaccinia virus mCherry reporter infection, fluorescence; AID 720579; Potency, µM (series often up to 36.5 µM), for the others: top-dose activity change, negative = inhibition, usual class: inhibitors; calls by dose curve; tested in A549 cells; also: potency is read from the fitted curve at half-maximal effect; nearly all actives have a fitted effect of over 35% in size
Marburg entry inh = blocks Marburg virus binding to or entry into cells; Marburg virus pseudotyped entry inhibition, cell reporter; hit rate 1.8% among 300,000; Potency, µM (top dose mostly 37.8 µM), without a hit: at the highest dose activity change, negative = inhibition, hits mostly inhibitors; calls by dose curve; tested in HEK293 cells; also: potency is read from the fitted curve at half-maximal effect
Numbers without * were called inactive; i = inactive; ? = inconclusive; · = not tested or not shown; ! = not confirmed by another sample; [ ] = another dose, or the depositor's remark. % is scaled to controls: 0 for no effect and ±100 for the full control effect.

SMILES	HCV inhibitor	VACV Venus inh	Lassa entry inh	HCMV antiviral	VACV mCherry inh	Marburg entry inh
CCC(C)Oc1ccc(C(=O)Nc2ccc(CN3CCOCC3)cc2)cc1 (stereo not given)	25µM*	·	·	-80*	·	·
O=C1c2cccc(OCC(=O)N3CCCc4ccccc43)c2CCN1Cc1ccc(F)cc1	?	-12%	?	-40	-8%	?
O=C(CSc1nnnn1C1CC1)N1CCN(c2cccc(Cl)c2)CC1	13µM*	·	·	-33	·	·
CC(C)=CCCC(C)=CCN1C(=O)[C@@]2(CC(C)=C[C@@H](COCc3ccccc3)O2)c2ccccc21	·	·	·	·	·	6%[14.2 µM]
N#CC1C(=O)N=C(SCC(=O)c2ccc(Br)cc2)N=C1c1cccs1 (stereo not given)	·	·	·	·	·	-3%[46.1 µM]
COc1ccc(CC(=O)N2CCN(c3cccc(C)c3C)CC2)cc1	-27%	·	·	10	·	·
CCN(CC)c1ccc(NC(=O)c2ccc3c(c2)OCO3)c(C)c1	11µM*	-13%	-22%[46.1 µM]	-19	?	-23%[46.1 µM]
CS(=O)(=O)Nc1cccc(-c2cncnc2NCc2cccs2)c1	·	-26%	·	·	-15%	·
COC(=O)c1ccccc1NC(=O)/C=C/c1cc(OC)c(OC)c(OC)c1	5µM*	1%	?	43	·	?
O=S(=O)(NCc1ccncc1)c1ccc(Br)s1	?	?	-16%	-61*	-26%	?
O=C(Nc1ccc(-c2nc3ccccc3o2)c(O)c1)c1cc(-n2cnnc2)ccc1Cl	11µM*	·	3%	-95*	·	?
O=C1c2ccccc2C(=O)c2c(NCc3cccnc3)cccc21	?	17%	4%	?	-13%	6%
CCN(CC)S(=O)(=O)c1ccc(C)c(NC(=S)N2CCN(c3ccccn3)CC2)c1	22µM*	-7%	10µM*	-40	i	?
CCOc1ccc(Br)cc1CNc1ccc2c(c1)OCCO2	11µM*	-5%	-8%	-65*	-8%	?
CN1CCN(c2ccc(NC(=S)NC(=O)c3cccc4c(Br)cccc34)cc2)CC1	?	-6%	-20%[46.1 µM]	15	-9%	?
Cn1c(CSc2nc3ccccc3n2C)nc2ccccc21	9%	·	11%	-17	·	?
O=C1COCc2cc(-c3cccnc3)ccc2N1Cc1ccc2c(c1)OCO2	·	·	·	-10	·	·
COc1ccc(-c2c(C#N)c(N)nc3c2CCc2ccccc2-3)cc1OC	11µM*	·	?	-26	·	23µM*
Nc1cc2ccncc2c2ccccc12	-25%	-25%	·	-96*	-8%	·
CC(=O)C(Cc1ccccc1)NC(=O)COC(=O)c1cc(S(=O)(=O)N2CCOCC2)ccc1F (stereo not given)	·	-7%	·	10	i	·
COC(=O)c1cc(NC(=O)c2cc(-c3ccccc3Cl)oc2C(F)(F)F)ccc1N1CCOCC1	16µM*	·	·	-7	·	·
CC1=C(C#N)C(c2ccccc2)C2=C(N1)c1ccccc1C2=O (stereo not given)	?	-25%	?	-71*	-23%	?
COc1ccc(NC(=O)CSCC(=O)N2c3ccccc3CCc3ccccc32)cc1	2%	-22%	-3%	-24	-9%	-21%
COc1ccc(CCNC(=O)Cn2cccc2C(=O)c2ccccc2)c(OC)c1	?	·	·	-96*	·	·
COc1cccc(C(=O)Nc2cc(NC(=O)c3cccs3)ccc2C)c1OC	10µM*	·	·	-4	·	·
SMILES	HCV inhibitor	VACV Venus inh	Lassa entry inh	HCMV antiviral	VACV mCherry inh	Marburg entry inh
O=C(Nc1cccc(Cl)c1Cl)C1CC(=O)N(c2ccc(Br)cc2)C1 (stereo not given)	?	?	-5%	-92*	-29%	?
Cc1ccc(-c2cc(-c3ccccc3)cc(-c3ccccc3)[n+]2-c2ccccc2)cc1	6.3µM*	10µM*	·	-99*	8.9µM*	·
CC(=O)NNC(=O)CN1C(=O)/C(=C/c2ccccc2)SC1=S	8%	·	·	?	·	·
C/C(=N\Nc1nc(C)cc(-c2ccccc2)n1)c1ccc(C)o1	?	-20%	?	-63*	?	-17%[46.1 µM]
Cc1cnc(NC(=O)C(C)(C)n2cc(-c3ccc4c(c3)OCCO4)cn2)s1	·	·	·	13	·	·
Cc1ccc(Cn2nnc3c(=O)[nH]c(C4CCN(S(=O)(=O)Cc5ccccc5)CC4)nc32)cc1	?	?	11µM*	27	?	?
O=C(NCC1CCCO1)/C(=C\c1cccc([N+](=O)[O-])c1)NC(=O)c1ccccc1 (stereo not given)	5%	-5%	1%	20	-10%	-9%[46.1 µM]
COC(CNC(=O)c1ccc2nc(-c3ccccc3)c(-c3ccccc3)nc2c1)OC	10µM*	-9%	?	6	-3%	?
O=C(NCc1ccc2c(c1)CCN2C(=O)c1ccc(Cl)cc1)c1ccco1	·	-8%	?	15	-13%	·
c1ccc(-c2noc(-c3ccccc3-c3ccccc3)n2)cc1	0%	-11%	10%	3	-22%	-22%[46.1 µM]
Fc1ccc(CN(C2=NCCN2)c2c(Cl)cccc2Cl)cc1	·	·	?	·	·	18µM*
CC1CCCN(C(=S)Nc2ccc(S(=O)(=O)N3CCCCC3)cc2)C1 (stereo not given)	8%	-19%	-14%[46.1 µM]	-67*	i	-22%[46.1 µM]
Cc1ccc(NC(=O)Nc2cccn(Cc3c(F)cccc3Cl)c2=O)cc1	11µM*	·	·	33	·	·
Cc1cccc(C(=O)Nc2ccc(C(=O)/C=C/c3ccncc3)cc2)c1	-12%	-18%	?	-101*	i	?
Cc1nc2ccc(S(=O)(=O)NCC(=O)NCc3ccc(Cl)cc3)cc2s1	0%	0%[7.34 µM]	3%[46.1 µM]	-69*!	-14%	6%[46.1 µM]
COc1ccc(CNC(=O)CN2CCC(C(=O)c3ccc(OC)cc3)CC2)cc1	13µM*	·	?	-78*	·	-20%
Nc1nc(N)c2c(OCc3ccc(C(F)(F)F)cc3)cccc2n1	·	10µM*	·	·	10µM*	·
COc1ccccc1NC(=O)C(=O)NCC(c1ccc2c(c1)OCO2)N1CCN(C)CC1 (stereo not given)	·	-8%	-12%[46.1 µM]	-29	-12%	·
CCCCNC(=O)C1=CC(c2ccc3c(c2)OCO3)=NS(=O)(=O)N1C	·	-2%	13%[46.1 µM]	0	1%	23%[46.1 µM]
C=CCC[C@@H](Cc1ccc(F)cc1)C(=O)OC[C@@H](Cc1c[nH]c2ccccc12)NC(=O)[C@H](CC=C)CC(=O)N[C@H](CO)Cc1ccccc1	?	11µM*	·	?	-32%	·
Cn1c(NCc2ccccc2)nc2cnc(Nc3ccccc3Cl)cc21	·	·	·	-9	·	·
